# Data published in the supplement of paper PMC4166925.
# ± gives the standard deviation of the averaged measurements. In all, about 33,000 sequences were measured (“E-score (dimensionless, -0.5 to 0.5)”: median about -0.046, highest 2% from about 0.36 on). The sample as a whole holds a higher share of the highest values than the screen did.
# Tested on: T1, SpTbr T-box DNA-binding domain (GST fusion)
# T1 sequence: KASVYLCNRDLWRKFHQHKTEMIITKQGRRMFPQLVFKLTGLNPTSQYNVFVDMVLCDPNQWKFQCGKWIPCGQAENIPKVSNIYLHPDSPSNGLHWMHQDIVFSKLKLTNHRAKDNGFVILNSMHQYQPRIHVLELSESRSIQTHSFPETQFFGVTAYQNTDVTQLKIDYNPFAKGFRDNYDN
# Assay: PBM E-score of 8-mer (E-score (dimensionless, -0.5 to 0.5)); Tbr is Tbrain of the sea star Patiria miniata (Pm) or the sea urchin Strongylocentrotus purpuratus (Sp); higher = stronger binding preference
# Details: the construct has about 5 more residues each side
# Protocol: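 Universal protein-binding microarray (Agilent AMADID 016060, 60-bp probes with a 35-bp variable region) incubated with 200 nM GST-fused Strongylocentrotus purpuratus Tbr T-box DNA-binding domain (residues 362-554) in PBS pH 7.5. Scored for every ungapped 8-mer (given with its reverse complement) as E-score (range -0.5 to 0.5; >0.45 counts as bound) and Z-score of median probe intensity. Two replicate arrays (datasets 1 and 2).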
# 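Also: protein at 200 nM in PBS on universal double-stranded arrays.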
row,Sequence,PBM E-score of 8-mer
1,ACTCGTAC,-0.0977 ± 0.07
2,ACACCACG,0.332 ± 0.018
3,GGGTGAGA,0.424 ± 0.0073
4,ATCACAGG,0.227 ± 0.05
5,ACTTCTAC,0.037 ± 0.013
6,ACGGTGAT,0.115 ± 0.028
7,AACAGCTA,0.232 ± 0.018
8,CTATAGAG,-0.282 ± 0.072
9,AAACTTCG,-0.00264 ± 0.024
10,ATTTGTGA,0.181 ± 0.085
11,GGTGTCTA,0.292 ± 0.0045
12,AATGAGGA,-0.334 ± 0.058
13,AATCGCAT,0.113 ± 0.0034
14,AGAGGTTC,-0.172 ± 0.065
15,GTGCCCCA,-0.0876 ± 0.0044
16,ATCTCTCA,0.171 ± 0.012
17,CCGAACGC,-0.0118 ± 0.08
18,CGATGGAG,-0.131 ± 0.032
19,ATGACAAC,0.222 ± 0.017
20,AGTGGCAA,0.305 ± 0.0085
21,AGTCCAGG,-0.396 ± 0.039
22,ACGAGGTC,-0.114 ± 0.018

row,Sequence,PBM E-score of 8-mer
1,GGTCGCAA,0.208 ± 0.029
2,ACTCTCAC,0.285 ± 0.036
3,CGCGCGCC,0.173 ± 0.064
4,GAGTGTGA,0.478 ± 0.0052
5,AGCGTCAC,0.3328 ± 0.0021
6,CGCGAAAG,0.387 ± 0.015
7,CATGAAAC,-0.146 ± 0.031
8,GACGTGCA,0.0705 ± 0.07
9,CACAACTC,0.25 ± 0.0039
10,GGCTGTCA,0.172 ± 0.051
11,AGTTCACA,0.442 ± 0.013
12,CCCAACGG,-0.055 ± 0.1
13,ATCGAGAC,0.0132 ± 0.042
14,AGAGGGAA,-0.179 ± 0.028
15,ACCTGTAA,0.154 ± 0.021
16,ACCAATGA,-0.0571 ± 0.11
17,AGCGAACA,0.078 ± 0.037
18,AAGAGGTC,-0.128 ± 0.01
19,ACTAGGAT,-0.2518 ± 0.0023
20,AAGGTGGG,0.242 ± 0.042
21,AGTTGTTG,0.245 ± 0.024
22,CTTTTTCC,-0.132 ± 0.081

row,Sequence,PBM E-score of 8-mer
1,CCAACACG,0.232 ± 0.013
2,GCAGAGAA,-0.328 ± 0.0058
3,AACGTGTG,0.4114 ± 0.0041
4,ACGACACG,0.226 ± 0.042
5,ACACCTGT,0.4669 ± 0.0038
6,AAGTGTTG,0.422 ± 0.02
7,GAATTTCA,0.056 ± 0.018
8,AACACTAG,0.222 ± 0.049
9,CAAGTGCG,0.395 ± 0.02
10,TATGATAA,-0.00343 ± 0.017
11,AGAAGGTG,0.386 ± 0.015
12,CTTCGCCC,-0.0235 ± 0.028
13,ATGTTAGA,-0.136 ± 0.095
14,GGGGTCGA,-0.0352 ± 0.02
15,AGGTGTCG,0.486 ± 0.008
16,ACACACAA,0.148 ± 0.02
17,ATTAGCAA,-0.0446 ± 0.11
18,ATGTCACC,0.323 ± 0.0098
19,GGCACCTA,0.382 ± 0.015
20,CTTCCAGA,-0.22 ± 0.011
21,AGCAAAGC,-0.0455 ± 0.048
22,ACGGACAT,-0.0905 ± 0.036

row,Sequence,PBM E-score of 8-mer
1,GCGCGCGC,0.0386 ± 0.035
2,GGACACCA,0.183 ± 0.045
3,AATTCACG,0.345 ± 0.01
4,CTGTGGGA,0.105 ± 0.057
5,AAGTGCGG,0.273 ± 0.027
6,ACTTAATG,-0.1 ± 0.055
7,ACGTGTGC,0.253 ± 0.017
8,GCACCTCC,0.396 ± 0.013
9,AGGCAGAC,-0.227 ± 0.0024
10,CGTTTCAA,-0.029 ± 0.015
11,GCGTGAGA,0.361 ± 0.03
12,GAAGTGTA,0.304 ± 0.0081
13,AAAGTGCG,0.337 ± 0.006
14,ATGAGAAC,-0.0381 ± 0.053
15,AGTTAGCA,0.284 ± 0.045
16,CCGTTCAC,0.367 ± 0.029
17,CAGGCTAC,-0.221 ± 0.014
18,AGAGTGTA,0.0671 ± 0.0042
19,ACACCCGC,0.3794 ± 0.0031
20,GAGCGCTA,0.205 ± 0.021
